Data reported in PubChem BioAssay (NCI).
Compounds without any hit were thinned out: in the full panel of roughly 83,000, 20% have a hit.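 Step 1: grow cells in 96-well plates. Step 2: add test compound at a single concentration. Step 3: incubate 48 h. Step 4: record percent growth.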 Unmarked numbers belong to inactive results. The source made the active and inactive calls. How the source made its calls: active means growth percent below 10; inactive means the rest.

tested on: MDA-MB-468 breast; test: NCI-60 one-dose screen, 48 h (100 = growth as untreated, 0 = no growth, -100 = all killed); details: 10 µM unless noted

| Structure (SMILES) | growth |
| --- | --- |
| COc1ccc(/C=C/C(=O)c2ccc(-n3cc(CN4CCN(c5cc6c(cc5F)c(=O)c(C(=O)O)cn6C5CC5)CC4)nn3)cc2)cc1 | 26.3% |
| COc1ccc2c(c1)/C(=C/c1sc(=S)n(Cc3ccco3)c1O)C=N2 | 3.03% (active) |
| O=c1c2cnn(-c3ccccc3)c2n2c(CN3CCOCC3)nnc2n1-c1ccccc1 | 116% |
| COc1cc(C(=O)/C=C/c2c(C)n([O-])c3ccc(Cl)cc3[n+]2=O)cc(OC)c1OC | 27.6% |
| COc1cc(-c2cc3cc(O)ccc3oc2=O)cc(OC)c1OC | 106% |
| COc1cc(NC(=O)CCSc2nc3ccccc3c(=O)n2CCc2ccccn2)cc(OC)c1OC | 91.8% |
